Screen size: about 1,100 compounds; about 340 (31%) were called active. Another 40% or so got no clear call; they are omitted. The call rests on the fitted dose curve; in most records, active means well fitted inhibition curve with a large enough effect; inconclusive means small, poorly fitted or top-dose-only effect; inactive means flat fitted curve, though single readings scatter. Only a sample is shown.
What follows are molecules tested against Phosphatidylinositol 5-phosphate 4-kinase type-2 alpha (Homo sapiens) (UniProt P48426) (assay: qHTS for Inhibitors of PI5P4K: Confirmation in Primary Assay). Settings: PI5P4Kalpha enzyme, ADP-Glo luminescence, 60 min; series mostly up to 76.9 µM; activity change, negative = inhibition: at the top concentration.
Sequence of Phosphatidylinositol 5-phosphate 4-kinase type-2 alpha (Homo sapiens) (P48426 whole entry, looked up): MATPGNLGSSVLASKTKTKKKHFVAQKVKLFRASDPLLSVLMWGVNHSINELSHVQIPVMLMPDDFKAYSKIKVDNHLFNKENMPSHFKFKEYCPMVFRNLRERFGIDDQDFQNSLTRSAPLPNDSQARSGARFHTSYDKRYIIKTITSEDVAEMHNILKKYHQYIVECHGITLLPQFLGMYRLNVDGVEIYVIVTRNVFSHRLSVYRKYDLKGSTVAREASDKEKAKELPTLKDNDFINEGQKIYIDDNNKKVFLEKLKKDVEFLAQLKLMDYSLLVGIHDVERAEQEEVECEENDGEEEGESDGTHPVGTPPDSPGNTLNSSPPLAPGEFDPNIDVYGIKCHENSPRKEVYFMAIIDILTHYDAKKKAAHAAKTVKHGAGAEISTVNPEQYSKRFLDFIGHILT
Procedure, shortened: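 ADP-Glo luminescence end-point quantified ADP produced by PI5P4Kα after 60 min at room temperature with 5 microM ATP. Buffer: HEPES pH 7.4, EGTA, 0.1% CHAPS, 5% DMSO final; compounds added before ATP.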
Further: nearly all actives have a fitted effect of over 65% in size.
On the % scale 0 is the no-effect control and ±100 the full control effect; potency means the concentration at half of the fitted maximal effect.

Potency, active:
Cc1nc(N)sc1-c1csc(Nc2cccc(C(=O)O)c2)n1 15.8 µM
N#CC1=C2SCN(c3ccccc3)CN2C(=O)CC1c1c(Cl)cccc1Cl (stereo not drawn) 22.4 µM
Cc1cc(NC(=O)CSc2sc3c(O)cc(=O)[nH]c3c2C#N)ccc1Br 8.91 µM
CCCN(C(=O)c1cc(-c2ccco2)nc2ccccc12)c1c(N)n(Cc2ccccc2)c(=O)[nH]c1=O 15.8 µM
Cc1cc(O)ccc1Nc1cc(-c2cccc(N(C)C)c2)ncn1 12.6 µM
CC(=O)NC(c1cccs1)c1cc([N+](=O)[O-])c2cccnc2c1O (stereo not drawn) 12.6 µM
Cc1cccc(Nc2nc(NCc3ccco3)c3ccccc3n2)c1 35.5 µM
O=C(COC(=O)c1ccc(NS(=O)(=O)c2cccs2)cc1O)Nc1nc2ccccc2s1 20 µM
Cc1sc(NC(=O)c2sc3nc4c(C)cccc4cc3c2N)c(C#N)c1C 11.2 µM
Cc1ccc(-c2cc(C(=O)O)c3cc(Br)ccc3n2)o1 25.1 µM
CC(C)C(=O)Nc1nnc(NC(=S)Nc2ccccc2)s1 20 µM
COc1cc2nc(Nc3ccc(C)c(Cl)c3)nc(N)c2cc1OC 15.8 µM
COc1ccc(N2CSC3=C(C#N)C(c4cccc(OC)c4OC)CC(=O)N3C2)cc1 (stereo not drawn) 7.08 µM
OCCNc1nc(Nc2ccc(Cl)c(Cl)c2)nc2ccccc12 31.6 µM
O=C(Cc1ccc(Cl)cc1Cl)Nc1cccc(S(=O)(=O)Nc2ccccc2F)c1 3.98 µM
O=c1cc(-c2ccccc2)[nH]n1-c1nc2ccccc2[nH]1 15.8 µM
N#Cc1c(SCC(=O)Nc2nc3ccc(Br)cc3s2)sc2c(O)cc(=O)[nH]c12 4.47 µM
Cc1ccc(C(c2cc(Cl)c3cccnc3c2O)N2CCN(C)CC2)cc1 (stereo not drawn) 15.8 µM
CCc1ccc(N2CSC3=C(C#N)C(c4cccs4)CC(=O)N3C2)cc1 (stereo not drawn) 12.6 µM
CN(C)c1ccc2nc3ccc(=O)cc-3sc2c1 11.2 µM
S=C(NCc1ccco1)NCc1ccco1 14.1 µM
COc1ccccc1N(CC(=O)NCc1ccco1)S(=O)(=O)c1ccc(C)cc1 15.8 µM
Cc1ccc(C)c(S(=O)(=O)Nc2ccc3oc(C)c(C(=O)O)c3c2)c1 15.8 µM
Cc1ccc(-c2cc(C(=O)NCc3ccco3)c3ccccc3n2)o1 14.1 µM
CCOc1ccccc1N1CSC2=C(C#N)C(c3c(OC)ccc4ccccc34)CC(=O)N2C1 (stereo not drawn) 20 µM
CCc1c(C)sc(NC(=O)c2ccoc2C)c1C(N)=O 12.6 µM
CNC(=O)COC(=O)c1cc(-c2ccco2)nc2ccccc12 12.6 µM
O=C(c1cccc(-n2cccc2)c1)N1CCN(S(=O)(=O)c2ccccc2)CC1 3.98 µM
CCOC(=O)Nc1ccc(NCc2ccc(F)cc2)nc1N 31.6 µM
O=C(c1ccccc1)c1ccc2nc(-c3ccco3)c(-c3ccco3)nc2c1 4.47 µM
Oc1c(C(c2ccccc2)N2CCOCC2)ccc2ccccc12 (stereo not drawn) 3.98 µM
CCN(CC(=O)Nc1ccc(NC(C)=O)cc1)Cc1c(O)ccc2cc(Br)ccc12 15.8 µM
COc1ccc(NC(=O)CN(C)C(=O)c2cc(-c3ccco3)nc3ccccc23)cc1 5.01 µM
CCc1nnc(NC(=O)c2cc(-c3ccco3)nc3ccccc23)s1 3.55 µM
Cc1ccc(-c2nc3c(c(=O)[nH]c(=O)n3Cc3ccccc3)n2C)o1 5.62 µM
NS(=O)(=O)c1ccc(CCNC(=O)c2ccc3nccnc3c2)cc1 14.1 µM
COc1ccc(S(=O)(=O)N2CCN(C(=O)c3cc4c(s3)CCC4)CC2)cc1 7.08 µM

Activity change, negative = inhibition, inactive:
CCN1CCN(C(=O)Cn2nc(-c3ccc(Cl)cc3)ccc2=O)CC1 7.36%
O=C(NCCc1ccccc1)C(c1cccs1)N(C(=O)c1csnn1)C1CC1 (stereo not drawn) -0.725%
O=C(OCC(=O)N1CCCCCC1)c1ccc(Cl)c(S(=O)(=O)N2CCCC2)c1 -7.9%
CC1Cc2ccccc2N1C(=O)COC(=O)CCc1nc2ccccc2c(=O)[nH]1 (stereo not drawn) -11.1%
CCCOc1ccc(CSc2ncn[nH]2)cc1 1.37%
COCc1ccc2oc(C(=O)O)cc2c1 -11.2%
COc1ccc(C(=O)N2CCCC2(C)C(=O)O)cc1C(F)(F)F (stereo not drawn) -0.629%
O=C1NC(c2cccs2)Nc2ccccc21 (stereo not drawn) -12.8%
COc1ccc(C2CC(=O)N3CN(c4ccc(C)c(Cl)c4)CSC3=C2C#N)cc1OC (stereo not drawn) -8.92%
COc1ccc(N2CCN(C(=O)c3[nH]c(C(F)(F)F)nc3-c3ccccc3)CC2)cc1 -2.12%
O=C(NCc1ccc(F)cc1)C1CCN(c2cnccn2)CC1 4.11%
Cc1ccc(N(C(=O)CNC(=O)c2ccco2)C(C(=O)NC2CCCC2)c2cccnc2)c(C)c1 (stereo not drawn) 0.488%
Clc1ccc2nc(-c3ccco3)c(Cc3ccccc3)n2c1 -25.6%
COc1ccc2c(c1)C=C(CN1CCN(Cc3ccccc3C)C(CCO)C1)CO2 (stereo not drawn) 1.01%
Cc1cccc(S(=O)(=O)NC(=O)C2(C)CCN2C(=O)Cc2cc(F)ccc2F)c1 (stereo not drawn) -1.58%
O=C(CSc1ncnc2sc3c(c12)CCC3)N1CCOCC1 -28.5%
O=C(Nc1nnc(COc2ccc(Cl)cc2)s1)c1cccs1 -13.3%
NC(=O)C1CCN(CC(=O)Nc2ccc3c(c2)OCCO3)CC1 -1.63%
Cc1ccc(-n2c(SCC(=O)Nc3ccc4c5c(cccc35)CC4)nc(O)cc2=O)cc1 -25.8%
COc1ccc(OC)c(C2CC(=O)N3CN(c4cccc(Cl)c4)CSC3=C2C#N)c1 (stereo not drawn) -11.7%
CC(C)N(CCC(=O)c1ccc2ccccc2c1)Cc1ccccc1 -9.41%
CCOC(=O)C1=C(N)N(c2ccccc2)C(=O)C1 -3.07%
COc1ccc(CN2CCC(=O)N([C@H](CO)CC(C)C)CC2)cc1OC -0.623%
O=C(Nc1ccc(-c2nc3ncccc3o2)cc1)c1ccco1 -14.4%
COc1ccc(S(=O)(=O)Nc2ccc3c(c2)CCC3)cc1 4.59%
C[C@H](NC(=O)c1nc[nH]c1C(=O)N[C@@H](C)C(=O)OC(C)(C)C)C(=O)OC(C)(C)C 2.51%
CCOC(=O)CSc1nc2ccc(NC(=O)CSc3nnnn3Cc3ccccc3)cc2s1 -28.3%
CCC1CCCCN1C(=O)Cn1nc([N+](=O)[O-])c(Cl)c1C (stereo not drawn) -4.34%
O=C(c1cc(-c2ccco2)nc2ccccc12)N(Cc1nnc(-c2ccc(Cl)cc2)o1)C1CC1 -11%
COC(=O)Nc1ccc(S(=O)(=O)N2CCC(C(=O)N3CCC(C)CC3)CC2)cc1 -3.71%
Cc1ccc(C)c(C2=NNC(=NCc3ccccc3)SC2)c1 -10.7%
O=C(Oc1ccc(N(Cc2cccs2)C2=NS(=O)(=O)c3ccccc32)cc1)c1ccccc1Cl -6.53%
Cc1cccc2cc(CN(Cc3cccnc3)C(=S)NCCCN(C)C)c(=O)[nH]c12 0.897%
CC(=O)c1cccc(NC(=O)c2cc(-c3ccco3)nc3ccccc23)c1 -24.5%
CCc1nnc(NC(=O)c2cc(-c3ccc(C)o3)nc3ccccc23)s1 -23.9%
CC(=O)NC(c1ccc(C)cc1)c1cc([N+](=O)[O-])c2cccnc2c1O (stereo not drawn) -13.1%
Cn1nnc2cc(C(=O)NC3CC3)ccc21 -7.92%
O=C(Nc1cccc(Cl)c1)N1CCCC1 -2.89%
Cc1ccc(S(=O)(=O)N(C(=O)c2ccco2)c2cc3sc(=O)oc3c3ccccc23)cc1 -5.53%
CN(C)S(=O)(=O)c1cccc(C(=O)OCC(=O)Nc2sccc2C(N)=O)c1 -2.55%
O=C(CSc1nc(O)cc(=O)n1-c1ccccc1)Nc1nc2ccccc2s1 -23.2%
O=C(Nc1nnc(-c2ccncc2)o1)c1ccccc1 1.15%
COCCNC(=O)c1cc(-c2ccccc2)sc1N -27.2%
O=C(O)CCC(=O)N1CCC(n2nnc3cc(C(F)(F)F)ccc32)CC1 0.897%
CCOc1ccc(CC(=O)Nc2sc(Cc3ccccc3)c(C)c2C(N)=O)cc1OCC -12.1%
COc1cccc(N2CCN(C(=O)c3ccc(CS(=O)c4ccccc4C)o3)CC2)c1 (stereo not drawn) 1.63%
Cc1cc(C(=O)OCC(=O)Nc2c(F)cccc2F)c(C)n1-c1ccccc1 0.578%
COc1cc(OC)cc(-c2nnc(NC(=O)CCS(=O)(=O)c3ccc(C)cc3)o2)c1 -24.4%
O=C(COC(=O)Cc1ccsc1)Nc1cccc(F)c1 9.86%
CCCCCCCCN1C(=O)[C@H](CC(=O)NCc2ccc(C)o2)C[C@@]2(C(=O)OC)CC(C)(C)CC=C12 -22%
COC(=O)CCC(=O)OC1(C)C(=O)C2=CN(CC3CC3)C(c3ccc(OC)cc3)=CC2=C(Br)C1=O (stereo not drawn) -26%
O=C(CN1CCN(c2ccccc2F)CC1)NCc1ccccc1 0.884%
CC(C)NC(=O)c1onc(CSc2ccccc2F)c1C(=O)O -0.693%
CCOC(=O)c1nnn(-c2ccccc2)c1C -6.41%
O=S(=O)(c1ccc(Br)cc1)N1CCCc2ccccc21 7.69%
O=C(Nc1nnc(SCc2ccc(Cl)cc2)s1)c1ccco1 -1.98%
OC(c1ccc(Cl)c(F)c1)c1ncc(-c2ccc(Oc3ccccc3)cc2)[nH]1 (stereo not drawn) -11.5%
CCOC(=O)C1(C)CCCN(C(=O)c2ccccc2C(F)(F)F)C1 (stereo not drawn) -4.14%
CCOc1ccc(OCc2ccc(C(=O)N3CCOCC3)cc2)cc1 -13.7%
CCC(C)c1nc2ccsc2c(N2CCOC2=O)c1-c1ccccc1 (stereo not drawn) 2.12%
Cc1cccnc1NC(=O)CSc1nnc(COc2ccc(C(C)C)cc2)n1C 0.341%

From PubChem BioAssay AID743286 (National Center for Advancing Translational Sciences (NCATS), 2014)
